# A selection: hits, their analogues and other compounds. The true share with any hit is near 9.2%.
# NPC1 promoter act: activates the NPC1 promoter | Huh7 NPC1 promoter luciferase reporter, 24 h | Potency, µM (highest dose often 9.22 µM), for the others: at the highest dose activation, actives largely listed as activators | hit rate 2.4% among 320,000 | AID 485313; note: % of control where 0% means no effect; nearly all actives have a fitted effect of over 60% in size
#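 Luminescence from an NPC1 promoter-driven luciferase reporter in stably transfected Huh7 cells was measured after 24 h compound treatment at 37 °C, followed by 10 min ambient incubation with luciferase detection reagent.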
# ELG1 genotox: inducers of genotoxicity in HEK293T ELG1-luciferase cells | HEK293T ELG1-luciferase reporter, luminescence, 16 h | Potency, µM (doses to about 46 µM), inactives show at the top dose activity change, positive = activation, hits mostly activators | hit rate 1.3% among 330,000; note: % of control where 0% means no effect; nearly all actives have a fitted effect of over 60% in size
#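 Reporter readout depends on ELG1 protein level, which increases with genetic stress. After 16 hr compound exposure at 37 °C, luciferase activity was quantified using ONE-Glo.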
# FLuc modulator: counter-screen for miR-21 project: firefly luciferase inhibitors or activators | purified FLuc, Km substrates, luminescence inhibition | Potency, µM (highest dose often 57.5 µM), for inactives: top-dose activity change, negative = inhibition, actives largely listed as inhibitors | hit rate 6.9% among 360,000 | AID 588342;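 note: plate controls were vehicle for no effect and reference inhibitor for full effect; nearly all actives have a fitted effect of over 55% in size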
# Target sequence (P08659 whole entry, looked up): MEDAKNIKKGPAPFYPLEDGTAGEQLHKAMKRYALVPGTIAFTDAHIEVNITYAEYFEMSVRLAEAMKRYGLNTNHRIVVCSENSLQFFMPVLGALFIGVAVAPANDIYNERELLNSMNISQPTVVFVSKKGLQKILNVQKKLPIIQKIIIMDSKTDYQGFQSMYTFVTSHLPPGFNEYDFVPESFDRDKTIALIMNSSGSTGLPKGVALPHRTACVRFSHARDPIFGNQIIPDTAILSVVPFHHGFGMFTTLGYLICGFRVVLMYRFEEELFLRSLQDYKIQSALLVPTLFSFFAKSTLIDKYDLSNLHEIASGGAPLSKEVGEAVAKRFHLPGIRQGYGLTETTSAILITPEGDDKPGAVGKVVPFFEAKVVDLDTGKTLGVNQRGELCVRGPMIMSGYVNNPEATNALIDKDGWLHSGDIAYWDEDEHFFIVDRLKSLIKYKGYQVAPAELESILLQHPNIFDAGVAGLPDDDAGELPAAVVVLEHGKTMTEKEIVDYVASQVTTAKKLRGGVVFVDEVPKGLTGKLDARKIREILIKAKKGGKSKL
#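 Purified P. pyralis luciferase, 10 nM final, with Km-level 10 uM D-luciferin and 10 uM ATP in 50 mM Tris acetate pH 7.5, 10 mM Mg acetate, 0.01% Tween-20, 0.05% BSA; 6-point qHTS titration about 60 µM downward; luminescence read.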
# Rab9 promoter act: Rab9 promoter activation. Potency, µM (doses to about 9.22 µM), inactives show top-dose activation, negative = inhibition, hits mostly activators. hit rate 2.8% among 320,000. Huh7 Rab9 promoter-luciferase reporter, luminescence, 24 h; note: % of control where 0% means no effect; nearly all actives have a fitted effect of over 60% in size
#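 Huh7 reporter line, Rab9 promoter upstream of luciferase. Compound exposure 24 h at 37 °C in reduced-serum medium with 10% FBS. Read-out: luminescence.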
# ELG1 repair inh: inhibitors of ELG1-dependent DNA repair in HEK293T cells. HEK293T ELG1-luciferase reporter, luminescence, 16 h; DNA damage induced by 5-fluorouridine. Potency, µM (highest dose often 46.1 µM), inactives show at the highest dose activity change, negative = inhibition, hits mostly inhibitors. hit rate 2.3% among 330,000. AID 504467; note: % is set by controls: 0 for no effect and ±100 for the full control effect; nearly all actives have a fitted effect of over 55% in size
#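 Luminescence from the luciferase reporter, measured 30 min after ONE-Glo reagent at room temperature, was the read-out. Beforehand, 2,000 cells per well were exposed for 16 hr at 37 °C to 5-fluorouridine together with compound or vehicle.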
# SMN2 splice enh: increases expression of the SMN2 splice variant. HEK293 SMN2-luciferase splicing reporter, luminescence, 30-36 h. Potency, µM (series often up to 46.1 µM), without a hit: at the highest dose activity change, positive = activation, hits mostly activators. hit rate 2.8% among 210,000; note: % of control where 0% means no effect; nearly all actives have a fitted effect of over 55% in size
#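 qHTS luciferase splicing reporter: luminescence rises when SMN2 exon 7 is included in transfected HEK293 cells. Compound exposure lasted 30-36 h at 37C, with 4.5 mM final sodium butyrate as control, followed by a ONE-Glo read.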
# Active calls of the source: *; ? = inconclusive; / = no result shown; [ ] = dose if it differs, or a comment. Calls come from the whole dose curve; as a rule, active = well fitted curve in the direction sought with a large enough effect; inconclusive = small, poorly fitted or top-dose-only effect, or another doubt; inactive = no such curve, though single readings can be large; an effect the other way counts as inactive or inconclusive. Potency is the fitted concentration of half-maximal effect.
SMILES,NPC1 promoter act,ELG1 genotox,FLuc modulator,Rab9 promoter act,ELG1 repair inh,SMN2 splice enh
O=C1/C(=C/c2ccc(O)c([N+](=O)[O-])c2)SC(=S)N1Cc1ccccc1,-3.5%,-14.3%,?,-2.1%,18.3µM*,-70.8%
N#CCSc1nc2ccccc2c2nc3ccccc3n12,-1.8%,-14.7%,-7.6%,0.0%,20.6µM*,0.3%
Cc1occc1C(=O)Nc1ccccc1C(=O)O,11.9%,?,26.9µM*,16.3%,?,-2.7%
COc1ccc(OC)c(N=Cc2c(O)c3ccccc3oc2=O)c1,-4.5%,1.1%,-10.1%,-2.4%,2.1%,/
Cc1ccc(/C=C/C(=O)N2CCC(c3nc4ccccc4o3)CC2)cc1,/,/,10.7µM*,/,/,/
COC(=O)C(Cc1ccc(O)cc1)NC(=O)c1ccc2c(c1)OCCO2 (stereo not given),8.3%,?,1.35µM*,6.1%,?,/
COc1cccc(C(=O)Nc2cnn(C(C)C)c2)c1,?,?,?,2.51µM*,?,/
Cc1ccc(-c2nc(C#N)c(NCc3ccco3)o2)cc1,?,5.8µM*,4.78µM*,?,?,?
Cc1oc(/N=C/c2ccc(O)cc2O)c(C#N)c1C,-2.7%,6.6%,16.9µM*,2.2%,6.0%,-8.3%
Cc1ccccc1NC(=O)Nc1csc2c1CCCC2,/,/,?,/,/,5.3%
Cc1cc(OCC(=O)Nc2cnn(CCCC(=O)O)c2)ccc1[N+](=O)[O-],-4.2%,0.3%,-7.2%,11.8%,30.0%,/
O=C(N=C1N=C2C=CC(Br)=CN2Cc2ccccc21)c1ccc([N+](=O)[O-])cc1[N+](=O)[O-],3.55µM*,?,12µM*,3.55µM*,?,/
CCOc1cc(-c2nc(-c3ccccc3OC)no2)cc(OCC)c1OCC,0.2%,-28.3%,2.9%,-3.8%,?,?
COc1ccc(NC(=O)/C(C#N)=C/c2ccc(Br)o2)cc1,9.5%,2.4%,-10.9%,18.3%,?,?
CC(Sc1nc(-c2ccc(F)cc2)cs1)C(=O)N1c2ccccc2CC1C (stereo not given),-0.7%,-9.8%,-0.4%,-4.4%,25.9µM*,-33.8%
Cc1oc(/N=C/c2ccccc2O)c(C#N)c1C,-12.0%,0.5%,-17.6%,0.0%,-3.4%,1.6%
COc1ccccc1-n1cnc2cc(NC(=O)c3ccco3)ccc21,-13.1%,?,?,-5.6%,?,10µM*
CCN(CC(=O)Nc1c(F)cccc1F)C(=O)c1n[nH]c2ccccc12,-1.2%,10.0%,3.7%,-7.1%,-7.5%,/
Cc1ccc2nc(-c3ccc(NC(=O)CCS(=O)(=O)c4ccccc4)cc3)sc2c1,0.562µM*,?,10.7µM*,0.316µM*,?,/
Fc1ccccc1COc1ccc(Br)cc1CNCc1ccncc1,4.5%,-23.6%,-0.5%,-0.4%,?,-19.5%
COc1ccccc1N1CCN(/N=C/c2ccc(OC)c(OC)c2OC)CC1,0.4%,0.3%,-1.5%,0.7%,-5.9%,5.6%
CN(CCC#N)C(=O)COC(=O)c1ccc2[nH]c3c(c2c1)CCCC3,-1.4%,-4.4%,?,9.2%,?,?
O=C(N/N=C/c1ccc(F)cc1)c1cccc(NC(=O)c2ccccc2Cl)c1,-0.1%,2.1%,9.53µM*,6.1%,0.5%,/
O=C1N(c2ccccc2)CCN1c1ccccc1,0.501µM*,?,1.51µM*,1.12µM*,?,/
O=C(CCCN1C(=O)/C(=C/c2ccccc2Cl)SC1=S)NNC(=O)c1ccccc1Cl,-20.6%,-2.7%,7.57µM*,-27.0%,?,-34.6%
Cc1c(/C=N/NC(=O)c2ccc3c(c2)OCO3)cnn1C,0.9%,2.7%,?,1.5%,5.3%,-2.8%
Oc1ccc(/C=N/N=C/c2ccc(O)c(O)c2)cc1O,-5.6%,11.2%,15.1µM*,-1.8%,3.4%,/
COc1ccc(-c2noc(CSc3nnc(-c4ccncc4)n3-c3ccc(C)c(C)c3)n2)cc1,/,/,-0.6%,/,/,-4.1%
